Only some compounds are listed: those with a hit (about 19% of all), similar ones and a draw of the others.
DT40 TDP1 CPT – growth inhibition of DT40 Tdp1-/-;hTDP1 cells with camptothecin (screen for TDP1 inhibitors). chicken DT40 Tdp1-/-;hTDP1 cells + 20 nM CPT, ATP luminescence, 48 h. Potency, µM (top dose mostly 46.2 µM), for inactives: top-dose activity change, negative = growth inhibition, actives largely listed as inhibitors. actives 12% (n = 420,000); further: potency means the concentration at half of the fitted maximal effect; nearly all actives have a fitted effect of over 55% in size
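Chicken DT40 Tdp1-/- cells complemented with human TDP1, 400 cells/well, exposed to compounds plus 20 nM camptothecin for at least 48 h at 37 C; viability read as ATP content by CellTiter-Glo luminescence.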
IL-1B inflam inh – blocks inflammasome-driven IL-1 beta release; THP-1 LPS/ATP IL-1B secretion, AlphaLISA, 16 h; active compounds read low; activity change, % at 57.5 µM; actives 4.7% (n = 360,000); AID 743279; in the data active means activity change below about -50%; inconclusive means mostly about -30% to -49%
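Secreted IL-1B measured by AlphaLISA bead assay after 16 h compound exposure of THP-1 cells; compounds (final up to 57.5 uM) added 1 h before LPS (250 ng/mL) and ATP (1.25 mM) stimulation; lower signal means less secretion.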
TDP1 cell noCPT – qHTS for Inhibitors of human tyrosyl-DNA phosphodiesterase 1 (TDP1): qHTS in cells in absence of CPT. DT40 Tdp1-/- hTDP1 cells, no CPT, ATP luminescence, 48 h. Potency, µM (series often up to 46.2 µM), for the others: at the top dose activity change, negative = growth inhibition, most hits filed as inhibitors. actives 15% (n = 420,000). AID 686978, 2013; further: potency means the concentration at half of the fitted maximal effect; nearly all actives have a fitted effect of over 55% in size
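Camptothecin absent (DMSO only). Human TDP1-complemented DT40 knockout cells, 400 cells/well, 37 °C for minimum 48 hr; ATP measured via CellTiter-Glo, 30 min dark incubation, luminescence.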
ELG1 DNA repair – inhibitors of ELG1-dependent DNA repair in HEK293T cells | actives 2.3% (n = 330,000) | HEK293T ELG1-luciferase reporter, luminescence, 16 h; DNA damage induced by 5-fluorouridine | Potency, µM (highest dose often 46.1 µM), for the others: top-dose activity change, negative = inhibition, hits mostly inhibitors; further: potency means the concentration at half of the fitted maximal effect; nearly all actives have a fitted effect of over 55% in size
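HEK293T cells expressing luciferase-tagged ELG1 (2,000/well) received 5-Fluorouridine plus compound or DMSO for 16 hr at 37 °C. Luciferase was read by ONE-Glo luminescence after 30 min at room temperature.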
HT1080-NT tox – kills 2HG-producing HT-1080-NT fibrosarcoma cells; HT-1080-NT fibrosarcoma viability, CellTiter-Glo ATP luminescence, 48 h; Potency, µM (top dose mostly 46.1 µM), for inactives: at the highest dose activity, negative = less viability, hits mostly cytotoxic; actives 1.6% (n = 360,000);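 further: NT is the 2HG producing partner of a matched IDH1 knockdown line; potency means the concentration at half of the fitted maximal effect; 0% = DMSO-treated cells and -100% = media-only wells without cells; nearly all actives have a fitted effect of over 55% in size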
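750 cells/well, RPMI + 5% FBS; 2 h settle, compound pin-transfer, 48 h at 37 degrees C. CellTiter-Glo 10 min RT, luminescence. Normalized to DMSO and media-only wells.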
HT1080 IDH1KD tx – HT-1080 IDH1 knockdown cell toxicity (counter line); HT-1080 IDH1 knockdown viability, ATP luminescence, 48 h; actives 2% (n = 360,000); AID 686971; Potency, µM (doses to about 46.1 µM), without a hit: at the top dose activity, negative = toxicity, actives largely listed as cytotoxic;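 further: potency means the concentration at half of the fitted maximal effect; 0% = DMSO wells and -100% = cell-free medium wells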
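Luminescent ATP read-out (CellTiter-Glo, 10 min at room temperature) after 48 h compound exposure at 37 °C gave viability of IDH1-knockdown HT-1080 cells. Activity was normalised to DMSO and cell-free wells, then fitted as concentration-response curves.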
An asterisk follows results filed as active; ? = inconclusive; / = no result given; [ ] = dose if it differs, or a comment. Unless noted, the call rests on the fitted dose curve; in most records, active means well fitted curve in the direction sought with a large enough effect; inconclusive means small, poorly fitted or top-dose-only effect, or another doubt; inactive means no such curve, though single readings can be large; an effect the other way counts as inactive or inconclusive. Unless noted, on the % scale 0 is the no-effect control and ±100 the full control effect.

SMILES	DT40 TDP1 CPT	IL-1B inflam inh	TDP1 cell noCPT	ELG1 DNA repair	HT1080-NT tox	HT1080 IDH1KD tx
COc1ccc(NC(=O)c2cnn(-c3ccc(F)cc3F)c2C2CCN(C(=O)OC(C)(C)C)CC2)cc1Cl	?	/	18µM*	/	/	/
COc1ccc(CCNC(=O)CC(=O)N/N=C\c2ccc(OCC(N)=O)cc2)cc1OC	18%	-10	-3%	/	-2%	2%
COC(=O)c1cc(NC(=O)c2ccccc2)c(=O)oc1C	8%	-4	-17%	?	-10%	-12%
CCCn1ccc2c(OCC(=O)Nc3ccc(NC(C)=O)cc3)cccc2c1=O	?	-13	?	-15%	-3%	-1%
c1ccc(CNc2ncnc3c2cnn3-c2ccccc2)cc1	5.8µM*	41	4.6µM*	?	?	?
CCCOc1ccc(C2CC(=O)Nc3cc(OC)c(OC)cc32)cc1 (stereo not drawn)	?	51	-29%	-27%	-2%	-21%
COc1ccc(C2=NN(C(=O)CCC(=O)O)C(c3ccccc3F)C2)cc1 (stereo not drawn)	-3%	7	-3%	?	11%	13%
CC(NC(=O)CCCn1c(=O)c2cccn2c2cccnc21)c1ccccc1 (stereo not drawn)	-2%	/	-8%	/	/	/
CN(C(=O)CSc1nc2ccccc2n1CC(=O)N(C)c1ccc(F)cc1)c1ccccc1	18µM*	/	21µM*	/	/	/
COC(=O)c1ccc(NC(=O)CCC(=O)c2ccc(F)cc2)cc1	-13%	-14	4%	-9%	?	-25%
CC(C)C[C@@H](CSc1ccccc1)N1CCN(CCc2ccccc2)CCC1=O	?	18	21µM*	0%	-12%	-14%
Cc1ccc(N2C(=O)CS(=O)(=O)C23C(=O)N(Cc2ccccc2F)c2ccccc23)cc1Cl (stereo not drawn)	15µM*	/	?	/	/	/
Cn1c(=O)n(CC(=O)N2CCN(c3nnc(-c4ccccc4)c4ccccc34)CC2)c2ccccc21	?	-8	?	?	13%	-2%
CCOC(=O)Cc1csc(NC(=O)/C=C/c2ccc(Cl)cc2)n1	18µM*	0	?	-4%	-20%	-19%
CCc1ccc(CN(C)C(=O)c2cc(S(=O)(=O)N3CCOCC3)ccc2N2CCCC2)cc1	?	6	?	?	3%	1%
Cc1cccc(-c2nc(S(=O)(=O)c3ccc(F)cc3)c(NCCCN3CCOCC3)o2)c1	?	-4	?	?	-11%	-16%
CCOCCn1c(CN2CCC(Cc3ccccc3)CC2)nc2c1c(=O)n(C)c(=O)n2C	18µM*	40	11µM*	2%	0%	13%
COc1ccc(OC)c(N(CC(=O)Nc2cccnc2)S(=O)(=O)c2ccc(C)cc2)c1	16µM*	0	?	?	?	?
O=C(N/N=C/c1ccc[nH]1)c1ccccc1OCc1ccc(F)cc1	-6%	-1	2%	-2%	0%	-1%
CCCCn1c(N)c(N(CC(C)C)C(=O)c2ccc(N3C(=O)CCC3=O)cc2)c(=O)[nH]c1=O	2%	-3	8%	-1%	10%	30%
CCCCNC(=O)N1CCCC(C(=O)c2cc(C)c(OC)c(C)c2)C1 (stereo not drawn)	?	-14	16µM*	?	-17%	-5%
CC(=O)N1CCc2c(sc3c2c(=O)n(CCc2ccccc2)c(=O)n3Cc2ccc(F)cc2)C1	18µM*	/	8.2µM*	/	/	/
COc1ccc(-c2ccc(C(=O)N(C)Cc3csc(C)n3)c(N3CCC(N4CCc5ccccc5C4)CC3)n2)cc1	8%[9.04 µM]	/	-21%	/	/	/
O=C(Nc1ccc(-c2nc3ccccc3[nH]2)cc1)c1cccc(N2C(=O)CCC2=O)c1	?	21	12µM*	?	0%	2%
CCNC(=O)c1c(NC(=O)Cc2coc3cc(C)ccc23)sc2c1CCCC2	12µM*	/	18µM*	/	/	/
